High-throughput results from PubChem.
CBX7 AlphaScr: inhibitors of human CBX7 binding to H3K27me3 peptide; O95931; AlphaScreen His6-CBX7 / biotin-H3K27me3 peptide binding; active compounds read low; normalised signal (fraction of DMSO) (no concentration beside the values); 1.1% of 66,000 active; AID 1224903; in the data active = normalised signal below about 0.5
Target sequence (O95931 whole entry, looked up): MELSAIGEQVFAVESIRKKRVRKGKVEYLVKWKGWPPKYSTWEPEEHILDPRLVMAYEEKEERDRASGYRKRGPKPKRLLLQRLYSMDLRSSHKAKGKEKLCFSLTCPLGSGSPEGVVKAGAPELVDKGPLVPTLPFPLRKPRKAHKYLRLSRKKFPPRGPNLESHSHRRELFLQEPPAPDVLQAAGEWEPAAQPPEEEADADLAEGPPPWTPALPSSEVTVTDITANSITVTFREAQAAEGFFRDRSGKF
* = called active by the depositor. The entries come from a sample that favours hits as a whole.

SMILES	CBX7 AlphaScr
O=C(CSc1nccn1-c1ccc(Cl)cc1)NCc1ccccc1	1.1
Clc1ccccc1-c1nc(Cc2ccccc2)no1	1.1
O=C(CC(C(=O)N1CCc2ccccc21)n1ccnc1)NC1CC1 (configuration not stated)	1
CCc1nc2ccccc2c(NC(=O)CN2CCN(C)CC2)c1C	0.053*
CS(=O)(=O)CC[C@@H](C(=O)Nc1ccc(F)cc1)N1Cc2ccccc2C1=O	1
COc1ccc(OC)c(NC(=O)c2c(NCc3cccnc3)sc3c2CCC(C)C3)c1 (configuration not stated)	0.65
CCOc1cc(-c2nc(-c3ccccc3)c(-c3ccc(Br)cc3)[nH]2)ccc1O	0.62
COc1ccc(Nc2cc(C(=O)NCCN3CCCCCC3)c3ccccc3n2)cc1OC	0.85
CCOCCCNC(=O)c1cc(=O)n(Cc2ccc(Cl)cc2)c2ccccc12	0.87
Cc1ccn2c(Nc3ccc(C(C)C)cc3)c(-c3ccccn3)nc2c1	0.0075*
CC1CCCCN1CCCNC(=O)C1CCN(c2nnc(-n3cccc3)s2)CC1 (configuration not stated)	2
Cc1ccccc1-c1nc(CN2CCCC(C(=O)O)C2)c(C)o1 (configuration not stated)	1
O=C(NCc1ccccc1)c1cc(-c2ccc(Br)cc2)on1	0.94
COc1ccc(-c2nc(CSCC(=O)NCCCOC(C)C)c(C)o2)cc1	1.2
Cc1ccc(-c2nc3cnccn3c2Nc2ccc(C(C)C)cc2)cc1	0.91
CCCCOCC(O)CN1CCN(C(C)=O)CC1 (configuration not stated)	1.1
Cc1nc2c3ccccc3nc(N3CCN(c4ccccc4)CC3)n2n1	1.1
CCOC(=O)N1CCC(NC(=O)CCc2c(C)nc3c(-c4ccc(F)cc4)c(C)nn3c2C)CC1	1.1
O=C(c1c[nH]c2ccc(S(=O)(=O)N3CCCCC3c3cccnc3)cc2c1=O)N1CCCC1 (configuration not stated)	1
COc1cccc(CNc2ccc3c(c2)ncn3-c2ccccc2)c1OC	0.26*
CCCC(=O)Nc1ccc(Cl)c(-c2nc3ncccc3o2)c1	1
Cc1ccc(Nc2nc(-c3c(C)nc4ccccn34)cs2)cc1	0.9
Clc1ccc(-c2nc3cnccn3c2Nc2ccc3c(c2)OCCO3)cc1	1.1
O=C(C1CCCN(c2nc3ccccc3[nH]2)C1)N1CCOCC1 (configuration not stated)	0.99
COc1ccc(-c2noc(N(C)CC(=O)Nc3ccc(OC)cc3OC)n2)cc1	0.97
SMILES	CBX7 AlphaScr
CN(Cc1ccccc1)S(=O)(=O)c1ccc(C(=O)Nc2nnc(C3CC3)o2)cc1	0.5
O=C1c2cccnc2C(Nc2ccc(Br)cc2F)N1Cc1ccc(F)cc1 (configuration not stated)	0.87
CC1CCN(S(=O)(=O)c2ccc(C(=O)Nc3nc(-c4ccncc4)cs3)cc2)CC1	1
Cc1cccc(C)c1Nc1c(-c2ccccn2)nc2ccc(Br)cn12	0.44*
N#Cc1nc(COc2ccc(F)cc2)oc1NCCCn1ccnc1	0.95
Cc1c(Cl)cccc1NC(=O)Nc1ccc2snnc2c1	1.1
O=C(Nc1nnc(-c2ccc(F)cc2)o1)c1ccc(S(=O)(=O)N2CCCC2)cc1	0.013*
Cc1ccc(Nc2nnc(C(C)(C)C)c(=O)[nH]2)cc1	1.3
COC(=O)c1cc2c(cc1NC(=O)Cn1nc(Cc3cccnc3)c3ccccc3c1=O)OCO2	1
COc1ccc(OC)c(NC2c3ccccc3C(=O)N2c2ccccn2)c1 (configuration not stated)	0.72
Clc1ccc2nc3c(c(NCCCN4CCOCC4)c2c1)CCCC3	1.1
O=C(NCCN1CCCCCC1)C1CCN(c2nnc(-n3cccc3)s2)CC1	2
Cc1cc(C(F)(F)F)c2c(-c3ccc(Cl)cc3)nn(-c3ccccc3)c2n1	1.9
COc1ccc(-c2nnc(Nc3ccc(Cl)c(Cl)c3)c3ccccc23)cc1	1
CCN(CC)CC(=O)Nc1c2c(nc3c1CCC3)CCC2	1
Cc1cc(C)n(-c2nc3ccccc3nc2Nc2ccc3c(c2)OCCO3)n1	1.9
Cc1cccn2c(Nc3ccc4c(c3)OCCO4)c(-c3ccc(Cl)cc3)nc12	0.48*
COc1ccc(C(=O)NCc2nnc(SCC(=O)Nc3cc(C)on3)o2)cc1OC	0.96
Cc1cccc(OCc2nc(C#N)c(NCc3ccc4c(c3)OCO4)o2)c1	0.43*
COc1ccc(-n2c3c(cc(C(=O)Nc4ccc(OC)cc4OC)c2=O)C(=O)CC(C)(C)C3)cc1	1.1
O=C(CC(C(=O)N1CCc2ccccc21)n1ccnc1)NC(c1ccccc1)c1ccccc1 (configuration not stated)	0.45*
Cc1ccc(OCC(=O)Nc2cc(-c3nc4ccccc4[nH]3)ccc2C)cc1C	0.98
Oc1cccc(Nc2nc(-c3ccccn3)cs2)c1	0.19*
COc1ccc(Nc2nc(-c3ccccc3)c(CC(=O)O)s2)c(OC)c1	0.97
Oc1ccc(Nc2nc(-c3ccccn3)cs2)cc1	0.0014*
SMILES	CBX7 AlphaScr
O=c1[nH]c(SCc2cccc(Cl)c2)nc2c1CCCC2	1
CCn1cnc2cc(NCc3ccc(OC)c(OC)c3)ccc21	0.95
Cc1ccc(OCCn2cnc3cc(C)c(C)cc32)cc1	0.77
Cc1ccccc1NC(=O)c1ccc(S(=O)(=O)N2CCCCC2)cc1	0.96
Cc1c(NC(=O)c2cccnc2)cccc1-c1nc2ncccc2o1	1.1
COc1ccc(-c2nnc(NC(=O)c3ccc(S(=O)(=O)N4CC(C)CC(C)C4)cc3)o2)c(OC)c1 (configuration not stated)	0.97
COc1ccc(-n2c(-c3ccc(C)cc3)cc3c2CC(C)(C)CC3=O)c(OC)c1	0.27*
CCCN(CCC)S(=O)(=O)c1ccc(C(=O)Nc2nnc(-c3ccc(Cl)s3)o2)cc1	1
O=C(CSc1nnc(CNC(=O)c2c(F)cccc2Cl)o1)Nc1ccccc1	0.91
CCN(CC)S(=O)(=O)c1ccc(C(=O)Nc2nc(-c3ccccc3)c(C(C)=O)s2)cc1	0.97
CCCC1=Nc2cc(C(=O)NCCc3ccc(S(N)(=O)=O)cc3)ccc2Sc2ccccc21	0.92
CSc1ccc(-c2nc(-c3ccc(Br)cc3)c(-c3ccccc3Br)[nH]2)cc1	0.63
COc1ccc(C(=O)N2CC(=O)Nc3ccc(C)cc3C2c2ccc(F)cc2)cc1 (configuration not stated)	0.74
CC1C2c3ccccc3C(c3ccccc32)C1C(=O)Nc1cccc(Cl)c1 (configuration not stated)	1
O=C1c2nccnc2C(=O)N1c1ccc(Br)cn1	1.1
O=C(CCCN1C(=O)c2ccccc2C1=O)Nc1c2c(nc3c1CCC3)CCC2	1.1
CCCC(=O)NC(c1ccc(OC)c(OC)c1)c1cc(Cl)c2cccnc2c1O (configuration not stated)	0.41*
Cc1[nH]c2ccc(OCc3ccccc3)cc2c1CCNC(=O)c1cccc(Br)c1	0.65
COc1ccccc1-n1c(-c2ccc(C)cc2)cc2c1CC(C)(C)CC2=O	0.32*
CCOc1ccc2nc(N3CCCC(C(=O)N4CCN(CC)CC4)C3)sc2c1 (configuration not stated)	0.43*
O=C(CN1CCCCC1)Nc1c2c(nc3c1CCC3)CCCC2	0.45*
Cc1c(NC(=O)c2cc3ccccc3o2)cccc1-c1nc2cc(Cl)ccc2o1	1
O=C(Nc1ccc2oc(-c3ccccc3Cl)nc2c1)c1cncc(Br)c1	1
Clc1ccc(-c2noc(-c3ccc4c(c3)OCO4)n2)cc1	1
COc1ccc(-c2nc(CSCC(=O)N3CCCc4ccccc43)c(C)o2)cc1OC	0.81
SMILES	CBX7 AlphaScr
CCN(CC)S(=O)(=O)c1ccc(C(=O)Nc2nnc(C)o2)cc1	0.084*
Cc1cc(C)n(-c2nc3ccccc3nc2Nc2ccc(F)cc2)n1	1.2
CCNC(=O)CC1Sc2ccccc2NC1=O (configuration not stated)	0.91
O=C(Nc1ccccc1-c1nc2ccccc2s1)c1ccccc1	1
CCc1ccccc1Nc1nc(-c2c(C)nc3ncccn23)cs1	0.77
COC(=O)c1c[nH]n2c(NC3CCCCCC3)c(-c3ccc(F)cc3)nc12	0.45*
Brc1ccc2nc(-c3ccccn3)c(Nc3ccccc3)n2c1	0.96
